High-throughput results as filed in PubChem BioAssay.
DAT uptake mod: changed hDAT dopamine uptake under cocaine IC80, either direction, primary screen, cocaine antagonist project, cell-based, LLC-PK1 hDAT, [14C]-dopamine uptake, MLSMR; LLC-PK1 hDAT cells, [14C]-dopamine uptake with cocaine IC80; actives deviate in either direction; B-score at 10 µM; 110,000 compounds, 1.3% hits; AID 449768, 2010;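 active = Z score or B-score, a plate-position-corrected score, falls beyond the plate's 99.7% confidence bounds, in either direction; inactive = both scores lie inside the 99.7% bounds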;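 note: scored against the spread of the other compound wells on the same plate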
PostGolgi ctrl: growth inhibition of yeast control strain, primary screen, counter-screen for post-Golgi transport modulator project | inhibition, % at 10 µM | 98,000 compounds, 5% hits | efflux-deficient yeast background strain, growth absorbance A615, 16 h
Cav32 inh: Cav3.2 calcium influx blockers – cell-based, Fluo-4 calcium fluorescence, FDSS, MLSMR library, primary screen | Voltage-dependent T-type calcium channel subunit alpha-1H (Homo sapiens), O95180 | Cav3.2-expressing cells; active compounds read low | B-score at 10 µM | 100,000 compounds, 4% hits | AID 449739, 2010;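 active = single-dose well whose peak fluorescence ratio is a statistical outlier from its plate by either plate-standardised score or position-corrected B-score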
PostGolgi yeast: phenotypic screen on post-Golgi transport, primary screen; post-Golgi transport phenotypic cell assay; inhibition, % at 10 µM; 98,000 compounds, 0.9% hits;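 note: yeast cells grown in 1536-well plates; yeast grown about 18 h at 30C before absorbance read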
Smad3 inh: Smad3/FoxH1 peptide binding inhibitors, primary screen, biochemical, TR-FRET. TR-FRET Smad3/Dy647-FoxH1 peptide binding, europium anti-His. inhibition, % at 25 µM. 88,000 compounds, 0.29% hits;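 active = compounds that reduce the energy-transfer binding signal between the protein and its labelled peptide by more than half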;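 note: 0% = Smad3 plus labelled peptide maximal FRET and 100% = peptide-only background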
Target sequence (P84022 whole entry, looked up): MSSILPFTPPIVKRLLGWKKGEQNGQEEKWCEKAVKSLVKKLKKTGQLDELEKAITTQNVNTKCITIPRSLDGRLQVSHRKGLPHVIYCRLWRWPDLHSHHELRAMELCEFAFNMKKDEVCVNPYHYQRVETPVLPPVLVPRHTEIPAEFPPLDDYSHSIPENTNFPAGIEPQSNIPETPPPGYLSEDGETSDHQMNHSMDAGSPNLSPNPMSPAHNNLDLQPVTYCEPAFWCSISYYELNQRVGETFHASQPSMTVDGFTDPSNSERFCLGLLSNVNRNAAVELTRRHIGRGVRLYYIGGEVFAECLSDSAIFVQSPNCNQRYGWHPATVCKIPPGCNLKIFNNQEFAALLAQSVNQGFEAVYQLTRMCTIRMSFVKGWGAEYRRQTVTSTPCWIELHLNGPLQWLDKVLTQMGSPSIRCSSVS
TNAP act DEA: human TNAP enzyme activators, primary screen, biochemical, luminescent, intermediate phosphate acceptor level. purified TNAP, CDP-star luminescence, 100 mM DEA, 30 min; active compounds read high; scale: 0 levamisole-inhibited, 1 vehicle-only enzyme. 64,000 tested, under 10 active. AID 813, 2007. activation factor at 20 µM;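 active = activation factor of at least 2 at 20 µM, relative to controls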
* hit, by the source's call; nt = no result given. An excerpt weighted towards active compounds, which were near 8.7% of everything screened. Cut-off read from the data, not from the text of the source, unless noted: active = inhibition above about 30%; inactive = the rest.

SMILES	DAT uptake mod	PostGolgi ctrl	Cav32 inh	PostGolgi yeast	Smad3 inh	TNAP act DEA
CCCCn1c(=O)[nH]c2ccccc21	-0.11	5	0.46	-7	1	0.9
COc1ccc(NS(=O)(=O)c2ccc(-n3nnc4ccccc43)c([N+](=O)[O-])c2)cc1	-0.18	10	-2	-1	-10	nt
CCCCCCCCC(=O)N/N=C(\C)c1cccnc1	-0.38	nt	-0.46	nt	8	nt
COc1ccc(C)cc1NC(=O)CN1CCN(S(=O)(=O)c2ccc(Br)cc2)CC1	-1.4	46*	0.41	1	nt	0.9
O=C(Nc1cnn(Cc2ccc(Cl)cc2Cl)c1)c1cc(-c2cccs2)on1	-1.1	-1	-0.52	1	-3	0.9
C=CCCCN(Cc1ccccc1)S(=O)(=O)c1ccccc1Br	0.087	nt	-3.7*	nt	nt	nt
Nc1cc(=O)[nH]c(=O)n1CC1CC1	0.96	nt	0.95	nt	nt	nt
COc1ccccc1NC(=O)Cc1noc(CSc2cc(C)c3ccccc3n2)n1	1.2	18	-7*	4	-5	0.8
Cc1cc(N)c(-n2cc3c(=O)n(C)c(=O)n(C)c3c2)cc1C	0.22	32*	2	4	-7	0.9
CC(O)CSc1nc2c(c(=O)n(C)c(=O)n2C)n1CCCc1ccccc1 (configuration not stated)	0.56	nt	-0.62	nt	nt	0.9
CCOC(=O)N1C2=NC(C(=O)OC)=C(C(=O)OC)[C@@H]3N(C)c4ccc(OC)cc4[C@]23C[C@H]1C(=O)OC	1.6*	nt	0.57	nt	nt	nt
Cc1ccc(-n2c(C)cc(C(=O)OCC(=O)N(C)C3CCS(=O)(=O)C3)c2C)cc1 (configuration not stated)	0.23	18	-0.18	6	3	0.9
O=C(CN1C(=O)NC2(CCCCCCC2)C1=O)NC(=O)NCc1ccco1	1.3	38*	-0.39	8	4	0.9
O=C(CN1CCN(C(=O)c2ccco2)CC1)Nc1cc(C(F)(F)F)ccc1Cl	-0.0069	24	0.29	1	-10	0.9
CCCn1nc([N+](=O)[O-])c(C(C#N)c2nc3ccccc3s2)c(Cl)c1=O (configuration not stated)	-1.8	55*	-4.4*	100*	nt	nt
Cc1sc2ncnc(N3CCC(C)CC3)c2c1C	0.93	nt	-2	nt	4	nt
CCOC(=O)C1CCN(C(=O)c2ccc(SC)cc2OC)CC1	-0.25	5	0.11	5	3	1.1
COc1ccc2c(c1OC)C(=O)N1c3ccccc3COC21 (configuration not stated)	-0.13	10	-1.1	0	4	0.9
N#CC1(Cc2ccc(Cl)cc2)c2ccccc2C=CN1C(=O)c1ccccc1 (configuration not stated)	-0.76	23	-3.2*	4	nt	nt
O=C1C=C(Nc2ccc(Cl)cc2)CC(c2ccc(Cl)cc2)C1 (configuration not stated)	-0.87	52*	-1	8	nt	nt
Cc1ccc(C(=O)NNC(=S)NC(=O)c2ccc(Cl)cc2)cc1	-1.7	11	-4.2*	-5	nt	nt
FC(F)Sc1ccc(N=C2NN=C(c3ccc4c(c3)OCCO4)CS2)cc1	0.85	12	-1.3	5	-7	nt
N#Cc1c(N2CCN(C(=O)c3ccco3)CC2)nc(-c2ccccc2)c2c1CCCC2	0.38	23	-3.2	52*	6	0.9
c1ccc(Cn2c(NCc3ccco3)nc3ccccc32)cc1	-0.36	-2	-1.9	-1	-8	0.9
Cc1ccccc1NC(=O)N(CCc1nc2ccccc2[nH]1)Cc1ccccc1	1.1	nt	-4*	nt	1	nt
SMILES	DAT uptake mod	PostGolgi ctrl	Cav32 inh	PostGolgi yeast	Smad3 inh	TNAP act DEA
CC(C)CCNC(=O)CN(C(=O)Cn1nnc(-c2ccccc2F)n1)c1cccc2c1CCCC2	0.96	11	-8*	0	nt	nt
CCOc1cc2c(cc1OCC)C(C(=O)O)C(c1cc(OC)c(OC)c(OC)c1)N(C)C2=O (configuration not stated)	0.14	6	0.14	7	12	1
COc1ccc(OC)c(C2=NOC(C(=O)Nc3ccccc3SC)C2)c1 (configuration not stated)	-1.5	16	-3	-1	6	nt
CCOC(=O)c1sc(NC(=O)Nc2ccc(Cl)cc2)cc1C	0.11	62*	-0.75	3	nt	nt
COc1ccc(-c2ccc(N(C)C)cc2)cc1[C@H]1[C@@H]2C=CCC[C@@]2(C)C(=O)N1Cc1ccccc1	0.77	nt	-0.24	nt	nt	nt
c1ccn(-c2ccc(N3CCOCC3)cc2)c1	nt	0	nt	-13	-2	nt
Cc1cc(C2C(C#N)=C(N)OC3=C2C(=O)CC(C)(C)C3)c(C)s1 (configuration not stated)	-1.2	41*	3.3	1	-11	nt
CCCCCOC(=O)C1=C(C)Nc2nnnn2C1c1ccccc1Cl (configuration not stated)	-0.52	48*	-0.26	46*	-20	nt
O=C(O)c1cccc2cccc(-c3cccc4cccc(C(=O)O)c34)c12	nt	nt	nt	nt	67*	nt
Cc1ccc(S(=O)(=O)Nc2ccc(=O)n(Cc3ccc(Cl)c(Cl)c3)c2)cc1	0.49	12	-2.5	4	nt	nt
Cc1nnc(N2C(=O)C(O)=C(C(=O)c3ccco3)C2c2ccc(F)cc2)s1 (configuration not stated)	0.41	4	0.48	-2	-12	0.9
COc1ccc(/C=N/NC(=O)c2nc(-c3ccccc3)cc(-c3ccccc3)n2)cc1OC	2.6	32*	0.1	3	nt	nt
C=C(C)c1cccc(C(C)(C)NC(=O)N2CCN(CC)CC2)c1	-0.79	0	1.2	6	7	1
Cn1c2c(c(=O)n(C)c1=O)C(NS(=O)(=O)c1ccc(Cl)cc1)(C(F)(F)F)C(=O)N2 (configuration not stated)	-0.055	4	0.73	8	6	nt
Brc1ccc(-c2nc3ncccn3c2NC2CCCCC2)o1	0.38	45*	-1.5	4	10	nt
O=C(O)c1ccccc1N/N=C\c1ccnc2ccccc12	0.18	31*	0.065	-10	nt	nt
Cc1ccccc1Cn1ccc(NC(=O)c2cnn3c(C(F)(F)F)cc(-c4ccco4)nc23)n1	1.4	33*	-3.2	-1	7	0.9
Cc1ccc(S(=O)(=O)NCCNc2ccc([N+](=O)[O-])cc2C(F)(F)F)cc1	0.14	40*	-4.6	-1	nt	nt
COc1ccc(C)cc1NC(=O)CN1CCN(CC(=O)Nc2ccccc2F)CC1	nt	11	nt	-4	7	1
Clc1ccc(OCc2nnc(SCc3nc4ccccc4[nH]3)n2Cc2ccco2)cc1	-0.41	57*	-8.5*	56*	6	1.1
CN1C(=O)C(=C2CCCCCC2)SC1=S	2	7	1.1	-3	5	0.9
CCc1cccc(NC(=O)c2ccc(Br)o2)c1	4.9*	20	-2.5	6	6	0.8
COCCN1C(=O)C(O)=C(C(C)=O)C1c1ccc(F)cc1 (configuration not stated)	-0.033	4	0.34	18	12	1
